Experimental data: the supplement of paper PMC10849652
The full data set covers some 7,900 targets. This sample favours those with a hit. About 0.6% of all pairs of compound and target were hits.

Assays:
Experiment in all cases: log2 fold change, soluble protein after heating vs DMSO (PISA); higher = thermal stabilisation; K562 cells, 10 uM, 30 min; active = over 0.2 and 3.5 SD of the protein, either way, in both replicates (recomputed)
[1] = compound: C1=CC=C(C=C1)[C@H](COC2=CC3=C(C=C2)NC(=O)N3)NC(=O)C4=CC=CN(C4=O)CC5=CC(=C(C=C5)F)F
Procedure, shortened: (§1)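 K562 cells at 2×10^6 cells/mL were exposed to 10 μM compound for 30 min, then aliquots were heated for 3 min across 48°C-58°C, pooled, and extracted in PBS containing 0.5% NP-40 at 4°C. The supernatant after 21,000xg for 90 min was taken as soluble protein and measured by TMTpro 16plex LC-MS/MS with channel sums equalised. Thermal stability is reported relative to control samples, with values from duplicates. Fold changes are given on a log2 scale.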

[2] = compound: CC1=C(SC2=C1C(=N[C@H](C3=NN=C(N32)C)CC(=O)N)C4=CC=C(C=C4)Cl)C
Procedure, shortened: as §1

[3] = compound: CC1=C2C(=CC=C1)N=C(N(C2=O)C3=CC=CC=C3C)CN4C=NC5=C(N=CN=C54)N
Procedure, shortened: as §1

[4] = compound: Cc1sc2c(c1C)C(c1ccc(Cl)cc1)=N[C@@H](CC(=O)OC(C)(C)C)c1nnc(C)n1-2
Procedure, shortened: as §1

[5] = compound: c1ccc([C@@H]2C[C@H]2NC2CCNCC2)cc1
Procedure, shortened: as §1

Measured: log2 fold change

CDKN2AIP (UniProt Q9NXV6)
Chain of UniProt Q9NXV6 (Q9NXV6 whole entry, looked up): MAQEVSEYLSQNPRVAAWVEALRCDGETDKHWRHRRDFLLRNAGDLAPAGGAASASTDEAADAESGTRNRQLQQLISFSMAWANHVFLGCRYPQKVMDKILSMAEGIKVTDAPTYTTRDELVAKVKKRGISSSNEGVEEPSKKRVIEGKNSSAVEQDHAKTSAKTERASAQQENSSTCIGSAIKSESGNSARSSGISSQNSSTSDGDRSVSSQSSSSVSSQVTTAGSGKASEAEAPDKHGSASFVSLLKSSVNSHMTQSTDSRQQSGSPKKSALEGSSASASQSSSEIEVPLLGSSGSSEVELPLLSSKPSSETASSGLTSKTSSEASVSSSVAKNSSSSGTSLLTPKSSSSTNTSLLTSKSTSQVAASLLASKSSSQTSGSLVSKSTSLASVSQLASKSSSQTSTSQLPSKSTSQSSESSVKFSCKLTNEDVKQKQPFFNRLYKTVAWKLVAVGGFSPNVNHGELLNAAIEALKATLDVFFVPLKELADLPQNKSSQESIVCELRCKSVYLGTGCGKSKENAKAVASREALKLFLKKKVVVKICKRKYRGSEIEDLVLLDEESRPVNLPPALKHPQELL
inactive: [1] -0.036 | [2] -0.044 | [3] -0.008 | [4] 0.021 | [5] -0.014

CRK (UniProt P46108)
Chain of UniProt P46108 (P46108 whole entry, looked up): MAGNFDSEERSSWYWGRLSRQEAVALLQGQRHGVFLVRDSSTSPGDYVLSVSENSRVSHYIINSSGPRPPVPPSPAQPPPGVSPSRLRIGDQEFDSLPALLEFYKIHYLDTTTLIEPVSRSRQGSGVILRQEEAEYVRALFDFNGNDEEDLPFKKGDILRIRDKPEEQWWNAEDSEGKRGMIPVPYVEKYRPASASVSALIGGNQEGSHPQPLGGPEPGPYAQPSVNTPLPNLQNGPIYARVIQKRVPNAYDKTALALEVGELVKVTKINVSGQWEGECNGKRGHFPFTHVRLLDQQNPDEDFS
inactive: [1] 0 | [2] 0.013 | [3] 0.005 | [4] 0.028 | [5] -0.01

CCAR1 (UniProt Q8IX12)
inactive: [1] -0.129 | [2] 0.061 | [3] 0.043 | [4] 0.044 | [5] -0.043

CCNT1 (UniProt O60563)
Chain of UniProt O60563 (O60563 whole entry, looked up): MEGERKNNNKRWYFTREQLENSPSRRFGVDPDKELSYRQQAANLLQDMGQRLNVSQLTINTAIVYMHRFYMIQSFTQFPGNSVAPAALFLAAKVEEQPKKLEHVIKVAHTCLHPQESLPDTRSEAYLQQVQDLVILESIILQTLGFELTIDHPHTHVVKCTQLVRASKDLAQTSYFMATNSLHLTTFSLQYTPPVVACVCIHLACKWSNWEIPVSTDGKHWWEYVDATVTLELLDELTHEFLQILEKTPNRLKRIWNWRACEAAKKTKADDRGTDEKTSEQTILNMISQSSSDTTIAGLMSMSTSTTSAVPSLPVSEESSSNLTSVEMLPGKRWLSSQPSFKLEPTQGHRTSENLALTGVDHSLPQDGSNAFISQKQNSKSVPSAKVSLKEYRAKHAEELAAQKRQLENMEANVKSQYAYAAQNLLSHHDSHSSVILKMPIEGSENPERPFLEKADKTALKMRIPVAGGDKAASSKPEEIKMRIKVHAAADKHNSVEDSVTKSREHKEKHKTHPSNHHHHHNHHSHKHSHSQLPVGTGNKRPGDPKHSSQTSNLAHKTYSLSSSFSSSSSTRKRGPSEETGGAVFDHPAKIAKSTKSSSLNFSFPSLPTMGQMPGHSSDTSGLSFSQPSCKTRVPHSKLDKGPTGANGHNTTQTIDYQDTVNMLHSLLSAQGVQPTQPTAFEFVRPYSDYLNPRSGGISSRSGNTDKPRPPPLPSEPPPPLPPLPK
inactive: [1] 0.108 | [2] -0.022 | [3] -0.036 | [4] 0.085 | [5] 0.072

CCND3 (UniProt P30281)
Chain of UniProt P30281 (P30281 whole entry, looked up): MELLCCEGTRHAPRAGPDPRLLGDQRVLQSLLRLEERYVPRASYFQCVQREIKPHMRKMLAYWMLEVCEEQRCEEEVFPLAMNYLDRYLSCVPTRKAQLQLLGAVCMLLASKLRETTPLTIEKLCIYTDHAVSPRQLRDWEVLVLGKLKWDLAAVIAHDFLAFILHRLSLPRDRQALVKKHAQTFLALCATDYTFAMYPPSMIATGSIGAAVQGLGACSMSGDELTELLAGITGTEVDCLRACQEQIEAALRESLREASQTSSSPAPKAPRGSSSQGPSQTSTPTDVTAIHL
inactive: [1] -0.105 | [2] -0.015 | [3] 0.121 | [4] 0.033 | [5] 0.053

CD151 (UniProt P48509)
inactive: [1] -0.126 | [2] 0.049 | [3] 0.031 | [4] -0.046 | [5] 0.101

C19orf53 (UniProt Q9UNZ5)
inactive: [1] 0.105 | [2] -0.258 | [3] -0.266 | [4] 0.203 | [5] -0.01

CPT1A (UniProt P50416)
inactive: [1] 0.095 | [2] 0.011 | [3] 0.125 | [4] -0.022 | [5] -0.118

CBX1 (UniProt P83916)
Chain of UniProt P83916 (P83916 whole entry, looked up): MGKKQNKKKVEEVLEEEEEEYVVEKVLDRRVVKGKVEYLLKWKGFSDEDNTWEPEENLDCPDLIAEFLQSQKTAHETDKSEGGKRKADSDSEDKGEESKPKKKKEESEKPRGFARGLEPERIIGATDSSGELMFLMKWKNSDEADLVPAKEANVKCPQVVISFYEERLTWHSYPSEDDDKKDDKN
inactive: [1] 0.003 | [2] 0.026 | [3] 0.023 | [4] -0.003 | [5] 0.031

CBS (UniProt P35520)
inactive: [1] -0.029 | [2] 0.07 | [3] 0.016 | [4] -0.014 | [5] -0.026

CLCN5 isoform 2 (UniProt P51795)
Chain of UniProt P51795 (P51795 whole entry, looked up): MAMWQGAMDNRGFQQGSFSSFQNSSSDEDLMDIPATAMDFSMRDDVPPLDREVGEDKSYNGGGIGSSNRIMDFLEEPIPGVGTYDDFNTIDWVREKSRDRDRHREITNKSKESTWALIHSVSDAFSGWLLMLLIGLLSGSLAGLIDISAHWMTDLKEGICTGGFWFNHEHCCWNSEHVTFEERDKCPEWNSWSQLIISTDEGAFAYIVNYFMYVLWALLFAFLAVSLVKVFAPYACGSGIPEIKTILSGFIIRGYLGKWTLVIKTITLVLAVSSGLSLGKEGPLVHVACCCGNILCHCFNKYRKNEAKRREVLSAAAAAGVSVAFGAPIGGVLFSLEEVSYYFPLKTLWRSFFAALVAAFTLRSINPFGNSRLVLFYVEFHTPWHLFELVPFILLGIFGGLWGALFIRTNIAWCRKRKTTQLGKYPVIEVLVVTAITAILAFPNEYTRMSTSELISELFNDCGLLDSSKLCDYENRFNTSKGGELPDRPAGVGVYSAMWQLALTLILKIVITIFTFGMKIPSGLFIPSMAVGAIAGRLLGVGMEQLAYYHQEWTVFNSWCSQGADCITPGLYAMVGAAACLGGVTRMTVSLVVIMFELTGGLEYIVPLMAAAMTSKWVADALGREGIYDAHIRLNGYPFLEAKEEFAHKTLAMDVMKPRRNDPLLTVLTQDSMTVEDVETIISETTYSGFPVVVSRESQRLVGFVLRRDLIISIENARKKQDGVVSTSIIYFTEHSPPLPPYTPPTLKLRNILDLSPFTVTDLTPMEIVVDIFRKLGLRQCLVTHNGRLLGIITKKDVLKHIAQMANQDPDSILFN
inactive: [2] 0.028 | [3] -0.023 | [4] 0.024 | [5] -0.053

C19orf54 (UniProt Q5BKX5)
inactive: [2] -0.014 | [3] 0.059 | [4] 0.004 | [5] 0.114

CASP9 (UniProt P55211)
inactive: [2] -0.045 | [3] 0.102 | [4] 0.05 | [5] 0.12

CAV2 (UniProt P51636)
Chain of UniProt P51636 (P51636 whole entry, looked up): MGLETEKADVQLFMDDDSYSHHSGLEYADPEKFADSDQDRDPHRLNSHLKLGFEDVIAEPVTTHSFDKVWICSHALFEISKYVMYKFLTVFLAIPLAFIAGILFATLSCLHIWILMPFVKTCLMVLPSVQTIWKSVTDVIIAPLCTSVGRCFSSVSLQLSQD
inactive: [1] 0 | [4] -0.046

C5orf30 (UniProt Q96GV9)
inactive: [4] -0.417

CRTC1 isoform 2 (UniProt Q6UUV9)
inactive: [1] -0.036 | [3] 0.018 | [4] 0.046

CRLS1 (UniProt Q9UJA2)
Chain of UniProt Q9UJA2 (Q9UJA2 whole entry, looked up): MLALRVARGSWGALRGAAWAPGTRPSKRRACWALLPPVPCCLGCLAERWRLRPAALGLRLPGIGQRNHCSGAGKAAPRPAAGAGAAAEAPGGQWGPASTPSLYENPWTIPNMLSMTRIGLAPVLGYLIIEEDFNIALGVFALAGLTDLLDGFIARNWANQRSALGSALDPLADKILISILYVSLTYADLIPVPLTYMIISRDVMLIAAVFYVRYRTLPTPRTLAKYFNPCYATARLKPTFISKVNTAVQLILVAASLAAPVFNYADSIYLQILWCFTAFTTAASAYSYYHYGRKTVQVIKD
inactive: [2] -0.005 | [3] -0.034 | [4] -0.01 | [5] 0.003

COPS3 isoform 2 (UniProt Q9UNS2)
Chain of UniProt Q9UNS2 (Q9UNS2 whole entry, looked up): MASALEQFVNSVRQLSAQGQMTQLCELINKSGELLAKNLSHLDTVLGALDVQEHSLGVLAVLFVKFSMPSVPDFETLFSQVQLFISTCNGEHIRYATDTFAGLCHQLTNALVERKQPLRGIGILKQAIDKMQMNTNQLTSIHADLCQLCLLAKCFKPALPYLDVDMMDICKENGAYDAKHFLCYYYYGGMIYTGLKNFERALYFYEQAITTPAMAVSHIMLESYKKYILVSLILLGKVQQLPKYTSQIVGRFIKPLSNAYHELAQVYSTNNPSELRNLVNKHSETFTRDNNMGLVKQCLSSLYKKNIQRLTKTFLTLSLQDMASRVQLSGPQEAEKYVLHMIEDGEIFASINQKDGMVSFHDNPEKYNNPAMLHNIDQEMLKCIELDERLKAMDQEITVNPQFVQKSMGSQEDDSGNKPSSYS
inactive: [1] 0.009 | [3] 0.2 | [4] 0.04

CD84 (UniProt Q9UIB8)
Chain of UniProt Q9UIB8 (Q9UIB8 whole entry, looked up): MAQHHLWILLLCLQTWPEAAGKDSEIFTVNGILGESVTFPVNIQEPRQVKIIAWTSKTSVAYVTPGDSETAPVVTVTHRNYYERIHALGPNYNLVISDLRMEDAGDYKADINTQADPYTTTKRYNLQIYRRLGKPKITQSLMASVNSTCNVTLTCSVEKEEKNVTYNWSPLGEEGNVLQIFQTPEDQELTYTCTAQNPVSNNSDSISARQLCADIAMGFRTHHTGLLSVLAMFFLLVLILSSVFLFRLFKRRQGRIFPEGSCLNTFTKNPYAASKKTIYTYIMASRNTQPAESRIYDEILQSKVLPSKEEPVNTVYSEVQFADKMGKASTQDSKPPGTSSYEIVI
inactive: [2] 0.167 | [4] -0.079 | [5] 0.086

CPNE5 (UniProt Q9HCH3)
inactive: [2] -0.16 | [4] 0.146 | [5] -0.035

CLN5 (UniProt O75503)
Chain of UniProt O75503 (O75503 whole entry, looked up): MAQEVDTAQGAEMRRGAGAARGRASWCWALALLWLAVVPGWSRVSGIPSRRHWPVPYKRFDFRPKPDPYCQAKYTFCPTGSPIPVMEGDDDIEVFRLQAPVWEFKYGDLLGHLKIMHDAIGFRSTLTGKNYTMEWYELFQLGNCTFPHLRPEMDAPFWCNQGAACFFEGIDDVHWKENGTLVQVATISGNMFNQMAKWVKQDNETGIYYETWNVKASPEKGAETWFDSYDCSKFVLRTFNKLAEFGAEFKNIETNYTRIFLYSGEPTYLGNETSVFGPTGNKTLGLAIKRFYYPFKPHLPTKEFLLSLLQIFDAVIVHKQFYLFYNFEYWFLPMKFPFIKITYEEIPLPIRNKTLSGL
inactive: [1] -0.003 | [2] -0.007 | [4] 0.057 | [5] -0.296

C15orf41 (UniProt Q9Y2V0)
Chain of UniProt Q9Y2V0 (Q9Y2V0 whole entry, looked up): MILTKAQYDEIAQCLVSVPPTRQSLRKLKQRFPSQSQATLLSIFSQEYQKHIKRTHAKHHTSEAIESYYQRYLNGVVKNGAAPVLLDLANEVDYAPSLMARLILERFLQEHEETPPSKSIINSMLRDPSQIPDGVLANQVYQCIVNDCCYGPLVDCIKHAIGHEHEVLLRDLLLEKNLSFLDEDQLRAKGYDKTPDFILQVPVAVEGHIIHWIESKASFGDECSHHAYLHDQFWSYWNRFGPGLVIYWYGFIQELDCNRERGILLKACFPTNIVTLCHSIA
inactive: [2] 0.081 | [3] 0.014 | [4] -0.011 | [5] 0.149

CKS2 (UniProt P33552)
inactive: [1] -0.084 | [4] -0.08

C1D (UniProt Q13901)
Chain of UniProt Q13901 (Q13901 whole entry, looked up): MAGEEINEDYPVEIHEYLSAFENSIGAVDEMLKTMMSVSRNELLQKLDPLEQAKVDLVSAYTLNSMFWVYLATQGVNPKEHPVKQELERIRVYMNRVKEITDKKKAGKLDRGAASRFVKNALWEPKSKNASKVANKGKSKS
inactive: [1] -0.019 | [3] 0.028 | [4] 0.074

COG2 (UniProt Q14746)
inactive: [2] 0.063 | [4] 0.141 | [5] -0.004
